# Only a selection was taken, and hits are over-represented in it overall.
# FBPA Giardia inh – Giardia lamblia aldolase inhibition; A8B2U2; purified Giardia FBPA; Potency, µM (titrated, usually from 59.6 µM), inactives show at the top dose activity, negative = inhibition, hits mostly inhibitors; hit rate 0.71% among 290,000; also: potency is read from the fitted curve at half-maximal effect; % is scaled to controls: 0 for no effect and ±100 for the full control effect; nearly all actives have a fitted effect of over 55% in size
# Target sequence (A8B2U2 whole entry, looked up): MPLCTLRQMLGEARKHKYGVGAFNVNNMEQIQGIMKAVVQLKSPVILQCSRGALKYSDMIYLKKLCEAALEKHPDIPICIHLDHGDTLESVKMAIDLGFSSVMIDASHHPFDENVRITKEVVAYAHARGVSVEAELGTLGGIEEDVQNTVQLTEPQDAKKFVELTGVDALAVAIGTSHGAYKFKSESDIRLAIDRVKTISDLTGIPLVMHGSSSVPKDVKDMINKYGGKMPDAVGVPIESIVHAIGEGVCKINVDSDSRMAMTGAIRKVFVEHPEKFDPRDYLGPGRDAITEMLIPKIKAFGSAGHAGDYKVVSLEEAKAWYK
#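 Giardia FBPA (40 nM reagent) was preincubated 10 min at RT with compound (up to 57.5 uM final), then substrate plus GAPDH/TPI/NAD/arsenate coupling system with diaphorase/resazurin was added; resorufin fluorescence (525/598 nm) was read after 20 min.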
# CHX counter – counter-screen hit for Shiga toxin inhibitors, cycloheximide; cell reporter, cycloheximide protein synthesis inhibition counterscreen; hit rate 12% among 300,000; max response, %; AID 2314; in the data active = max response mostly above about 13%, no sharp cut-off; inactive = mostly below about 14%; also: read at 38.3 µM for the half of the compounds with a filed dose; 0% is about no effect
# RE007 growth inh – less growth of the S. pombe RE007 Vpr strain; S. pombe RE007 Vpr strain, BacTiter-Glo ATP luminescence, 24 h; AID 651644; Potency, µM (doses to about 92.2 µM), for inactives: at the top dose activity change, negative = less growth, most hits filed as inhibitors; hit rate 0.21% among 360,000; active = well fitted falling curve with a large enough effect; inconclusive = small, poorly fitted or top-dose-only effect; inactive = no such curve, though single readings can be large or run the other way; also: potency is read from the fitted curve at half-maximal effect; % is scaled to controls: 0 for no effect and ±100 for the full control effect; nearly all actives have a fitted effect of over 50% in size
#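 Fission yeast RE007 carrying one integrated HIV-1 vpr copy, seeded at OD 0.01 in PMG+AL medium with 23 nL pinned compound. Grown 24 h at 30 degrees; viability read by BacTiter-Glo luminescence after 5 min.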
# LmPK inh – inhibitors of Leishmania mexicana pyruvate kinase; Q27686; purified LmPK, Kinase-Glo ATP luminescence, 1 h; Potency, µM (highest dose often 57.5 µM), for the others: at the top dose activity change, negative = inhibition, most hits filed as inhibitors; hit rate 0.37% among 290,000; AID 1721; also: potency is read from the fitted curve at half-maximal effect; % is scaled to controls: 0 for no effect and ±100 for the full control effect
# Target sequence (Q27686 whole entry, looked up): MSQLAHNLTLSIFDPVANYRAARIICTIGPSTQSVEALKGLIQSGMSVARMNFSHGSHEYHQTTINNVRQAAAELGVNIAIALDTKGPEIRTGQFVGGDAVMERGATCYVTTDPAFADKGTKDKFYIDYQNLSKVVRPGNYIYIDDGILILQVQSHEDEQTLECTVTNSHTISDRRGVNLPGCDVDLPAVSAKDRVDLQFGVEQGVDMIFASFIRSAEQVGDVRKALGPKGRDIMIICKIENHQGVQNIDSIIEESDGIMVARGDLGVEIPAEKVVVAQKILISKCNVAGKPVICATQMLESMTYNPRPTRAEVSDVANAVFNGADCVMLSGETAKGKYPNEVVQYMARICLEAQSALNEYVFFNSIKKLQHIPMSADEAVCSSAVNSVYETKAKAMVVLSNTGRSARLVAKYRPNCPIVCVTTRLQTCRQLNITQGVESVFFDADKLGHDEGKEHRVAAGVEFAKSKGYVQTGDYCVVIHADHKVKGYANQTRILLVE
#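 Purified LmPK (0.1 nM) with 0.5 mM PEP and 0.1 mM ADP in imidazole buffer pH 7.2 with MgCl2/KCl, 1 h at room temperature. ATP formed was read by luciferase luminescence and normalized to no-enzyme and uninhibited controls.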
# Shiga inhibitor – blocks Shiga toxin action in Vero cells | Vero cells, Shiga toxin protein synthesis inhibition reporter | hit rate 9.2% among 290,000 | inhibition, % at 38.7 µM; in the data active = inhibition mostly above about 28%, no sharp cut-off; inactive = mostly below about 43%; also: 0% is about no effect
# Tb PYK inh – T. brucei pyruvate kinase inhibition | Q57TT1 | TbPYK enzyme, Kinase-Glo Plus ATP luminescence, 45 min | Potency, µM (titrated, usually from 76.8 µM), without a hit: top-dose activity, negative = inhibition, most hits filed as inhibitors | hit rate 0.12% among 410,000 | AID 624173; also: potency is read from the fitted curve at half-maximal effect; % is scaled to controls: 0 for no effect and ±100 for the full control effect; nearly all actives have a fitted effect of over 50% in size
#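 In this concentration-response screen, enzyme-free wells defined baseline while DMSO plates tracked drift. Each reaction combined TbPYK, substrate, compound and 130 uM ADP for 45 min at room temperature. Kinase-Glo Plus luminescence gave the signal.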
# Starred values were filed as active, the others as inactive; ? = inconclusive; nt = not tested or not shown; [ ] = remark or other dose. Unless noted, calls follow the shape of the dose curve; as a rule, active = well fitted curve in the direction sought with a large enough effect; inconclusive = small, poorly fitted or top-dose-only effect, or another doubt; inactive = no such curve, though single readings can be large; an effect the other way counts as inactive or inconclusive.
SMILES,FBPA Giardia inh,CHX counter,RE007 growth inh,LmPK inh,Shiga inhibitor,Tb PYK inh
O=C(c1cc2ccccc2c(=O)o1)N1CCCCCC1,1.7%,71.3*,-3.3%,2.1%,141.4*,-6.8%
COc1ccc(-c2cc([C@H]3[C@H]4C=CC[C@@H](C)[C@@H]4C(=O)N3Cc3ccccc3)ccc2F)cc1OC,-6.6%,21.6*,-5.9%,-6.0%,61.0*,2.9%
Cc1ccc(-c2cn3c(=O)cc(C)[nH]c3n2)cc1,-4.5%,26.1*,0.5%,0.1%,48.8,-14.2%
O=C(Nc1ccccc1C(=O)O)c1ccc(NC(=O)C2CC2)cc1,nt,1.1,?,-4.2%,-18.2,4.4%
O=C(CCNC(=O)c1ccco1)Nc1ccc(C(F)(F)F)cc1,17.2%,-1.8,-4.5%,-5.7%,-17.7,-6.9%
O=c1oc2c(CN3CCOCC3)c(O)ccc2c2ccccc12,-5.1%,44.4*,-0.6%,0.3%,47.0,1.4%
CCN(CCn1cccn1)C(=O)CCc1nnc(C2(c3ccc(Cl)cc3)CCC2)o1,0.7%,40.5*,14.7%,2.0%,91.5*,-13.0%
COc1ccc(C2Nc3ccccc3C(=O)N2c2ccc(C)cc2)cc1Cn1nnc2ccccc21 (stereo unspecified),-3.8%,50.9*,2.8%,0.6%,53.0*,4.2%
Cc1occc1-c1nnc(SCC(=O)N2CCCC(C)C2)o1 (stereo unspecified),nt,nt,14.9%,nt,nt,-5.8%
Cc1cc(OCCCn2c(CCNC(=O)C3CCCCC3)nc3ccccc32)ccc1Cl,nt,-2.4,nt,nt,-2.5,-1.3%
CC(C)S(=O)(=O)c1ccc(C(=O)Nc2ccc(F)cc2F)cn1,0.3%,-2.3,5.3%,-3.8%,-3.7,-1.2%
CCc1cccc(C)c1NC(=O)C(CC)n1ncn2c(cc3cc(C)ccc32)c1=O (stereo unspecified),nt,nt,nt,nt,nt,1.2%
CCOC(=O)N1N=C(c2ccc(C)cc2)CC1(O)C(F)(F)F (stereo unspecified),2.5%,14.6*,9.0%,-5.5%,36.5*,-1.2%
C/C(=N\Nc1nc2ccccc2[nH]1)c1ccccn1,-22.2%,28.3*,nt,-11.6%,106.6*,nt
c1coc(CSc2ncnc3c2oc2ccccc23)c1,1.8%,56.7*,-20.0%,2.9%,85.3*,0.3%
O=C(Oc1ccc(Cl)cc1)c1ccc(COC(=O)c2cnccn2)cc1,-2.2%,40.1*,9.0%[3.69 µM],6.6%,86.7*,nt
COc1ccc(NC(=O)c2ccc(-n3nc(C)cc3C)cc2)cc1OC,0.4%,2.4,2.1%,-0.9%,-10.5,5.2%
COC(=O)c1ccc(NC(=O)CSc2nccn2Cc2ccc(Cl)cc2)cc1,nt,nt,nt,nt,nt,-4.2%
CCOC(=O)N/N=C/c1ccccc1F,1.0%,33.3*,-28.5%,-24.0%,82.7*,1.5%
COc1ccc(NC(=O)c2cc3c(s2)-c2c(C)cccc2OC3)cc1Cl,nt,nt,nt,nt,nt,-4.3%
O=C1CC(N2CCN(S(=O)(=O)c3ccccc3F)CC2)C(=O)N1c1ccccc1Cl (stereo unspecified),nt,nt,-11.0%,nt,nt,-19.8%
CCOc1ccc(C(=O)Nc2cc(C)on2)cc1,-0.2%,30.7*,-25.4%,-21.5%,73.2*,-1.5%
COc1ccccc1N1CCN(/N=C/c2cc([N+](=O)[O-])ccc2Cl)CC1,2.6%,-0.4,4.2%,-5.6%,-7.2,2.5%
CCOc1cncc(/C=C/CCNC)c1,-5.1%,4.6,nt,nt,15.7,nt
O=C(Cc1ccccc1)Nc1ccc(NC(=O)c2ccco2)nc1,0.4%,44.5*,37.1%,4.6%,105.3*,1.6%
SMILES,FBPA Giardia inh,CHX counter,RE007 growth inh,LmPK inh,Shiga inhibitor,Tb PYK inh
CCOc1ccc(NC(=O)CN2C(=O)c3ccccc3C2=O)cc1,5.8%,-1.3,28.0%,-2.9%,-5.7,-3.3%
CCCNC(=O)C1(C)CCN(CCOc2ccc(Cl)cc2)C1 (stereo unspecified),nt,nt,-6.5%,nt,nt,8.2%
CCCCCCCCCC(=O)Nn1cnc2ccccc2c1=O,10.6%,-1.7,1.2%,0.5%,-7.5,1.4%
COC(=O)c1[nH]c2ccc(F)cc2c1NC(=O)Nc1ccc(OC)cc1,10.1%,-1.2,-22.9%,3.0%,-3.3,-11.3%
O=C(NCCCN1CCOCC1)C(=O)N/N=C/c1ccccc1Cl,2.7%,18.8*,1.4%,0.6%,21.4,-1.0%
COc1ccc(C(=O)Nc2ccnn2C2CCN(C(=O)c3cnsn3)CC2)cc1,-1.8%,20.1*,3.4%,12.0%,53.6,-4.2%
CCOC(=O)CNC(=O)Cn1cnc2c(oc3ccccc32)c1=O,3.4%,34.2*,1.6%,-2.0%,15.1,-0.2%
Cc1ccccc1-c1cc(N(C)Cc2ccco2)ncn1,-10.7%,nt,nt,nt,nt,nt
CCC(=O)Nc1ccc(NC(=O)c2cccc(OC)c2)nc1,0.3%,23.5*,-5.2%,?,24.2*,-9.3%
CC1CCC/C(=C\Nc2ccc(C(=O)O)cc2)C1=O (stereo unspecified),-10.1%,36.6*,0.4%,2.0%,54.6*,-10.6%
CC(=O)c1ccc(Nc2ccc(-c3ccccc3F)nn2)cc1,-28.3%,42.8*,9.9%,-10.3%,91.7,-2.3%
CCCCN1C(=O)/C(=C/C=C2/CC(C)(C)CN2C)SC1=S,-9.9%,30.5*,24.6%,-1.0%,31.6,-14.8%
CS(=O)(=O)Nc1ccc(C(=O)NCCSc2ccc(Cl)cc2)cc1,14.5%,-1.1,-2.3%,-0.5%,-7.5,-1.5%
O=C1/C(=C\c2ccc3ccccc3c2)CCCc2ccccc21,-8.9%,59.8*,-6.3%,-15.6%,73.3*,-4.7%
COc1ccc(NC(=S)Nc2cc(C)ccn2)c(OC)c1,-9.4%,28.3*,-16.8%,2.8%,75.0*,-6.5%
O=C(Cn1c(=O)n(CCc2ccccc2)c(=O)c2cccnc21)Nc1ccc(F)cc1,nt,nt,nt,nt,nt,0.3%
CNC(=O)/C(C#N)=C/c1cc(C)n(-c2ccc(N3CCOCC3)cc2)c1C,3.8%,12.2,-7.5%,0.4%,1.7,-0.5%
Cc1nn(C)cc1CN(C)C(=O)CCc1nnc(CCC2CCCCC2)o1,1.7%,10.9*,0.4%,-3.4%,64.2,0.9%
Cc1ccccc1-c1nsc(SCC(=O)Nc2ccc3c(c2)OCO3)n1,1.8%,33.0*,6.6%,4.3%,34.9,7.1%
Cc1ccc(NC(=O)c2cncc(Br)c2)nc1,nt,27.7*,-0.4%,-4.4%,78.7*,-0.2%
Cc1c(Cl)cccc1NC(=O)c1cc(-c2cccs2)on1,nt,nt,nt,nt,nt,-1.4%
CCOC(=O)c1ccc(N/C=C2/CCCC(C)C2=O)cc1 (stereo unspecified),-5.4%,57.3*,-26.0%,-5.3%,51.9*,5.2%
CC1=NN(C(=O)c2ccc(C)cc2)C(O)(C(F)(F)OC(F)(F)F)C1 (stereo unspecified),0.9%,31.2*,11.1%,2.7%,71.8*,2.8%
N/C(=N\OC(=O)/C=C/c1ccccc1Cl)c1cccnc1,0.1%,63.3*,1.1%,-1.6%,112.3*,-8.0%
Cc1ccc(COc2ccc(C)nc2[N+](=O)[O-])cc1,10.5%,49.5*,-7.7%,7.4%,83.5*,1.2%
SMILES,FBPA Giardia inh,CHX counter,RE007 growth inh,LmPK inh,Shiga inhibitor,Tb PYK inh
CC(C)COc1ccc(C(=O)OCCN2CCOCC2)cc1,1.0%,25.0*,?,-15.1%,36.3*,10.4%
Cc1ncc(CN2CC=C(c3ccccc3)CC2)c(N)n1,-14.2%,nt,nt,nt,nt,nt
O=C1c2[nH]nc(-c3ccccc3)c2C(c2ccccc2)N1c1cccc(C(F)(F)F)c1 (stereo unspecified),nt,nt,nt,nt,nt,-5.4%
Cc1cc(C)c2c(N)c(C(=O)NC3CCCC3)sc2n1,-13.6%,20.1*,3.0%,-0.2%,70.3*,-27.8%
CCn1cc2nc(SCc3ccc(F)cc3)n(CCc3ccccc3)c(=O)c2n1,nt,nt,nt,nt,nt,-5.1%
COC(=O)c1ccccc1NC(=O)c1ccc(-c2ccccc2F)o1,2.9%,-0.7,5.0%,-4.5%,3.9,0.7%

# Compound activity deposited in PubChem by National Center for Advancing Translational Sciences (NCATS).
